# Screening results: PubChem, National Center for Advancing Translational Sciences (NCATS)
# Shown are actives, neighbours in structure and some others; about 6.2% of the full set was active somewhere.
# HT1080 IDH1KD tx – HT-1080 IDH1 knockdown cell toxicity (counter line); HT-1080 IDH1 knockdown viability, ATP luminescence, 48 h; Potency, µM (doses to about 46.1 µM), for the others: at the highest dose activity, negative = toxicity, most hits filed as cytotoxic; actives 2% (n = 360,000);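 note: 0% = DMSO wells and -100% = cell-free medium wells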
#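 Knockdown cells (IDH1KD HT-1080) received compounds 2 h after plating at 750 cells/well and were kept 48 h at 37 °C in 5% FBS RPMI. A CellTiter-Glo luminescence read gave % activity for curve fitting.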
# KB-3-1 tox – KB-3-1 parental cell cytotoxicity; KB-3-1 viability, CellTiter-Glo ATP luminescence, 72 h; Potency, µM (highest dose often 46.1 µM), most hits filed as cytotoxic; actives 1.4% (n = 400,000); AID 1347075; note: % is set by controls: 0 for no effect and ±100 for the full control effect; nearly all actives have a fitted effect of over 60% in size
#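 Multi-concentration cytotoxicity screen in KB-3-1 cells grown in DMEM lacking phenol red with 10% FBS. After 72 h at 37 °C with compound, ATP-dependent luminescence was recorded.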
# S2 tox – cell viability loss in ATXN counter-screen; S2 cells (HEK-293 line with an ATXN2-luciferase reporter) viability, CellTiter-Fluor protease fluorescence, 24 h; Potency, µM (doses to about 56.7 µM), usual class: cytotoxic; actives 0.49% (n = 400,000); AID 651635; note: nearly all actives have a fitted effect of over 40% in size
# ATXN2 expr inh – ATXN2 expression inhibition; actives 0.72% (n = 360,000); Potency, µM (series often up to 57 µM), for the others: at the top dose activity change, negative = inhibition, usual class: inhibitors; HEK-293 ATXN2-luciferase reporter, luminescence, 24 h; note: % is set by controls: 0 for no effect and ±100 for the full control effect; nearly all actives have a fitted effect of over 55% in size
#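 qHTS (up to 57 uM final) was run with 24 h compound exposure of reporter cells at 37 °C. Each well was multiplexed: SteadyGlo luminescence measured ATXN2-luciferase expression after a fluorogenic Gly-Phe-AFC viability readout (25 uM final).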
# KB-V1 MDR tox – KB-V1 MDR subline cytotoxicity. actives 3.4% (n = 400,000). Potency, µM (titrated, usually from 46.1 µM), hits mostly cytotoxic. KB-V1 MDR cells viability, CellTiter-Glo, 72 h; note: % is set by controls: 0 for no effect and ±100 for the full control effect; nearly all actives have a fitted effect of over 60% in size
#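 qHTS viability screen in drug-selected KB-V1 MDR cells: 72 h compound treatment at 37 degrees C, ATP luminescence end point.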
# HT1080NT lethal – kills 2HG-producing HT-1080-NT fibrosarcoma cells; actives 1.6% (n = 360,000); Potency, µM (top dose mostly 46.1 µM), without a hit: top-dose activity, negative = less viability, usual class: cytotoxic; HT-1080-NT fibrosarcoma viability, CellTiter-Glo ATP luminescence, 48 h; AID 686970;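 note: NT is the 2HG producing partner of a matched IDH1 knockdown line; 0% = DMSO-treated cells and -100% = media-only wells without cells; nearly all actives have a fitted effect of over 55% in size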
#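 Fibrosarcoma NT cells, 750 per well in 5% FBS RPMI, were exposed to compound for 48 hours. Viability: CellTiter-Glo luminescence.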
# * marks the source's active call; other numbers are inactive results; i = inactive; ? = inconclusive; . = no result given. Calls come from the whole dose curve; as a rule, active = well fitted curve in the direction sought with a large enough effect; inconclusive = small, poorly fitted or top-dose-only effect, or another doubt; inactive = no such curve, though single readings can be large; an effect the other way counts as inactive or inconclusive. Potency is the fitted concentration of half-maximal effect.
SMILES,HT1080 IDH1KD tx,KB-3-1 tox,S2 tox,ATXN2 expr inh,KB-V1 MDR tox,HT1080NT lethal
CC1=CC(C)(C)Nc2ccc(C)cc21,-2.5%,i,i,-1.3%,i,3.7%
O=C(Cc1ccc2c(c1)OCCO2)N1CCN(S(=O)(=O)c2cccs2)CC1,3.8%,i,i,-8.4%,?,3.6%
COc1cc(/C=N/NC(=O)c2cncc(Br)c2)cc([N+](=O)[O-])c1O,-4.0%,?,?,?,?,16.4µM*
CCC1CCCCN1S(=O)(=O)c1ccc(NC(=O)c2cccnc2)cc1 (centres undefined),-7.0%,i,i,-4.5%,i,-1.9%
COc1cc(OC)c(OC)cc1/C=N/NC(=O)c1ccc(=O)n(C)c1,13.6%,i,i,10.1%,i,9.6%
COc1ccc(CC(N)c2csc(NC(=O)NCCc3ccccc3)n2)cc1 (centres undefined),?,i,?,?,i,?
CCCCC(=O)NC(c1ccc(Cl)cc1Cl)c1ccc2cccnc2c1O (centres undefined),?,3.26µM*,i,?,?,?
COc1ccccc1Nc1nc(N)nc(CSc2nc(C)cc(C)n2)n1,0.3%,?,i,0.3%,13µM*,-1.2%
O=C1Nc2ccccc2-n2nnnc2C1N1CCN(c2ccccn2)CC1 (centres undefined),5.2%,i,.,.,?,3.8%
COC(=O)[C@@]12C[C@@H](CC(=O)NCc3ccc(C)o3)C(=O)N(Cc3ccc4c(c3)OCO4)C1=CCC(C)(C)C2,?,i,.,.,?,?
O=C1/C(=C/c2cccc(Br)c2)SC(=S)N1CCC(=O)N(CCO)c1ccccc1,4.4%,?,i,0.1%,i,-4.4%
O=C(Nc1cccc(S(=O)(=O)NC2=NCCCCC2)c1)c1cc(-c2ccccc2Cl)nc2ccccc12,-14.9%,i,?,-19.6%,i,7.8%
CCOc1ccc(CCNC(=O)c2cc3sccc3n2C)cc1OCC,-1.6%,i,?,-20.3%,8.2µM*,0.5%
C=CCN(c1ccccc1)S(=O)(=O)c1cccc(C(=O)N2CC(C)CC(C)C2)c1 (centres undefined),?,?,?,-12.8%,7.31µM*,-24.0%
COCCCNCCC(CCC(C)C)c1ccc2c(c1)OCO2 (centres undefined),14.6µM*,?,i,?,?,20.6µM*
O=C(Nc1cc(F)ccc1F)c1cnn2c1NC(=C1CC1)C=C2C(F)F,.,i,.,.,?,.
NC(Cc1ccc(Cl)cc1)c1csc(NC(=O)NCCc2ccccc2)n1 (centres undefined),?,?,28.2µM*,?,i,16.4µM*
CCn1c(-c2ccccc2F)nc2cc(NC(C)=O)cc(C(=O)N3CCC[C@H]3C(=O)OC)c21,.,.,i,.,.,.
O=c1[nH]ncc(N/N=C\c2cccs2)c1Cl,-10.5%,?,i,11.7%,3.26µM*,-4.1%
Cc1cc(C)n(-c2nc(NC(C)C)nc(NC(C)(C)C)n2)n1,.,i,.,.,i,.
CCN(Cc1ccccc1)C(=O)Cn1c(=O)n(-c2ccc(Cl)cc2)c(=O)c2c(C)c(C)sc21,.,i,i,-11.0%,i,.
CN(C)CCCN(C(=O)c1ccc2c(c1)CCCC2)c1nc2ccc(Cl)cc2s1,?,?,.,?,10.3µM*,?
CC(NC(=O)c1cccc(Cn2cc([N+](=O)[O-])cn2)c1)c1ccc(C(C)(C)C)cc1 (centres undefined),?,i,i,-6.6%,20.6µM*,-0.9%
Cc1ccc(NC(=O)CSc2nc3ccccc3c(=O)n2CCCN2CCCCC2)cc1Cl,?,i,?,?,?,23.1µM*
COc1cccc(/C=N/NC(=O)CSc2nnc(C)n2-c2ccccc2)c1O,13µM*,?,?,?,i,?
SMILES,HT1080 IDH1KD tx,KB-3-1 tox,S2 tox,ATXN2 expr inh,KB-V1 MDR tox,HT1080NT lethal
Cc1nc(Nc2nc3ccccc3o2)nc2c1CCCC2,.,i,.,.,i,.
O=C(Nc1nnc(-c2cccs2)o1)c1cccc(C(F)(F)F)c1,?,i,?,15.8µM*,i,?
CCN(CC)C(=S)NC(=O)c1cc(OC)c(OC)c(OC)c1,-11.1%,i,i,-2.5%,i,23.1µM*
COc1ccc(-c2cc(C(F)(F)F)nc(N3CCOCC3)n2)cc1OC,1.5%,i,i,-4.7%,?,0.5%
O=C1Nc2ccccc2-n2nnnc2C1N1CCN(c2ccc(C(F)(F)F)cn2)CC1 (centres undefined),6.7%,?,.,.,20.6µM*,13.5%
CC1CN(CC(=O)NCCc2ccncc2)Cc2ccccc2O1 (centres undefined),.,.,i,.,.,.
CCOc1ccccc1N1CCN(C(=O)c2cccc(S(=O)(=O)N3CCOCC3)c2)CC1,-3.6%,?,i,1.3%,23.1µM*,-0.5%
